± gives the standard deviation of the averaged measurements.
T1: ARID4A 568-634 Tudor-knot (domain begin residue: 568, domain end residue: 634), P29374
T1 chain: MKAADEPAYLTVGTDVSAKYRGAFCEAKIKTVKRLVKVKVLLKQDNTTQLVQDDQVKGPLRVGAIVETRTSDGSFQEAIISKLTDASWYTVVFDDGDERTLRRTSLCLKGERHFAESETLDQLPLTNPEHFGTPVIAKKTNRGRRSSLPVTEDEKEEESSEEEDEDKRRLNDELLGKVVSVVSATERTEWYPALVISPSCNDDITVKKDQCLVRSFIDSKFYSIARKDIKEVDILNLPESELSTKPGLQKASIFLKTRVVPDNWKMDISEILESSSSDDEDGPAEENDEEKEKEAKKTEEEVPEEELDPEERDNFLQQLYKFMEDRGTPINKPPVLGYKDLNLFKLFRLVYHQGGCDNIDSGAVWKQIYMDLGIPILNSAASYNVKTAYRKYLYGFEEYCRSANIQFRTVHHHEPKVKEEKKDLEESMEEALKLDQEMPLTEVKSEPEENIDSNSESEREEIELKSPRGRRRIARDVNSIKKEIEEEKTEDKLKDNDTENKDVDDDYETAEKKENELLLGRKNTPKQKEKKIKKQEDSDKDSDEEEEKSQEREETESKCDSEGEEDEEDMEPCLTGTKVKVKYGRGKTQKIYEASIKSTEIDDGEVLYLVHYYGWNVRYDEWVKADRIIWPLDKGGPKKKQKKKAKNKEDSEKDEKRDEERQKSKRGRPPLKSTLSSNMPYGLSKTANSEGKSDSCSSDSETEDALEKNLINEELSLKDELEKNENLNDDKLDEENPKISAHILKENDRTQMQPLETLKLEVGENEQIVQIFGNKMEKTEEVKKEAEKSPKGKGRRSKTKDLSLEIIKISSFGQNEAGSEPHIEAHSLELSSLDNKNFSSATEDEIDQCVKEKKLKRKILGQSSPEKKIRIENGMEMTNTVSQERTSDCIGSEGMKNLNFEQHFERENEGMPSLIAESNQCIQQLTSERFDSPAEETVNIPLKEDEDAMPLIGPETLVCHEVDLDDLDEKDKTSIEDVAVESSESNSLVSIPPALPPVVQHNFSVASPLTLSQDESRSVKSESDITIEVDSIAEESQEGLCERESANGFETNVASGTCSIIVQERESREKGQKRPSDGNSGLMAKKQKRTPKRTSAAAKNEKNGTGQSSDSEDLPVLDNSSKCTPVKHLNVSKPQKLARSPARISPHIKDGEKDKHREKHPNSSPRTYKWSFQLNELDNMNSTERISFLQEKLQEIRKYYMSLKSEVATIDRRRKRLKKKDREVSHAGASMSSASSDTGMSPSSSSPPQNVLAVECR

T2: BTN1A1 285-479 SPRY (domain begin residue: 285, domain end residue: 479), Q13410
T2 chain: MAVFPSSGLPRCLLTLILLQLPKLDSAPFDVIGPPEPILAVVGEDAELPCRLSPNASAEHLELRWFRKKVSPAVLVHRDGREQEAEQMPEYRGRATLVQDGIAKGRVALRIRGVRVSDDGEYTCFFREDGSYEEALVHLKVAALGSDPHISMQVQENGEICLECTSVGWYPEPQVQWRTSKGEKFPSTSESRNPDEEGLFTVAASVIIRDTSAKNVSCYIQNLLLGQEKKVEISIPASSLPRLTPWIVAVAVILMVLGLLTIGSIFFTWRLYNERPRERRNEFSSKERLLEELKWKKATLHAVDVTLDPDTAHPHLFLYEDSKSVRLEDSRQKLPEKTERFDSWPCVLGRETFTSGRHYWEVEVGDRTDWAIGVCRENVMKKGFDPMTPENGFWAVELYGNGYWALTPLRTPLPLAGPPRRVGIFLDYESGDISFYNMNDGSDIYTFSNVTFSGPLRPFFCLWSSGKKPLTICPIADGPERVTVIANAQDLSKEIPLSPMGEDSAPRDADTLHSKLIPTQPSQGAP

T3: TDRD1 261-449 TUDOR (domain begin residue: 261, domain end residue: 449), Q9BXT4
T3 chain: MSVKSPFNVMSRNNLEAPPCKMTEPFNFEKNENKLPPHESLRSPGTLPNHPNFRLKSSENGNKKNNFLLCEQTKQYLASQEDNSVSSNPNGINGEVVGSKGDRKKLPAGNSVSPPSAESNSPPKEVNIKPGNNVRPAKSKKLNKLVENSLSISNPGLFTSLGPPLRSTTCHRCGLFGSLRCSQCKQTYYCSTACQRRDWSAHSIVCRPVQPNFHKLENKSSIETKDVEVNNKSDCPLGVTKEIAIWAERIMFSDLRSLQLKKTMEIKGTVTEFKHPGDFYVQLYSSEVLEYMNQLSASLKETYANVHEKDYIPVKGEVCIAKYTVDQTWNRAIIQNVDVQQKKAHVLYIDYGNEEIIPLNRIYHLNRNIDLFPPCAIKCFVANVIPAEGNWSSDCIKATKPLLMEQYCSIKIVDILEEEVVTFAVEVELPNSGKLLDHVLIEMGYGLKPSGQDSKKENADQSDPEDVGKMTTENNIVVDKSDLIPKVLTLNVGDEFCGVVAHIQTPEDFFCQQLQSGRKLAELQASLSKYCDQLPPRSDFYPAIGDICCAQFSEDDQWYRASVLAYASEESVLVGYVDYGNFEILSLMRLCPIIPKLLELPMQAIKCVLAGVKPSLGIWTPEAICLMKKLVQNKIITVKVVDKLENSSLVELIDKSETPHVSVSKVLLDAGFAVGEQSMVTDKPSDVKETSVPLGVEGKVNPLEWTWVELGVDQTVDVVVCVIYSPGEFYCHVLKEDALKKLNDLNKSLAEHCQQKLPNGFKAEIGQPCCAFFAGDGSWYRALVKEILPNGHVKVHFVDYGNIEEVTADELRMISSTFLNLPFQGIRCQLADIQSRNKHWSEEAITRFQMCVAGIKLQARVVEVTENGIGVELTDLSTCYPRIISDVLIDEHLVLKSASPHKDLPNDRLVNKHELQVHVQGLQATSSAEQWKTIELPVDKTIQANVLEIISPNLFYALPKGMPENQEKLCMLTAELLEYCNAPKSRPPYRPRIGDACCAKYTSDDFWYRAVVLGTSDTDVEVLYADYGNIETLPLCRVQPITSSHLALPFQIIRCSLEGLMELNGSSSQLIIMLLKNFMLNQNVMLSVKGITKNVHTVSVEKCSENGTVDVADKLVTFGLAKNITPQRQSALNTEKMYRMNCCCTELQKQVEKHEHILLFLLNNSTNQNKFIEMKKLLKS

T4: TDRKH 290-430 TUDOR+SNase (domain begin residue: 290, domain end residue: 430), Q9Y2W6
T4 chain: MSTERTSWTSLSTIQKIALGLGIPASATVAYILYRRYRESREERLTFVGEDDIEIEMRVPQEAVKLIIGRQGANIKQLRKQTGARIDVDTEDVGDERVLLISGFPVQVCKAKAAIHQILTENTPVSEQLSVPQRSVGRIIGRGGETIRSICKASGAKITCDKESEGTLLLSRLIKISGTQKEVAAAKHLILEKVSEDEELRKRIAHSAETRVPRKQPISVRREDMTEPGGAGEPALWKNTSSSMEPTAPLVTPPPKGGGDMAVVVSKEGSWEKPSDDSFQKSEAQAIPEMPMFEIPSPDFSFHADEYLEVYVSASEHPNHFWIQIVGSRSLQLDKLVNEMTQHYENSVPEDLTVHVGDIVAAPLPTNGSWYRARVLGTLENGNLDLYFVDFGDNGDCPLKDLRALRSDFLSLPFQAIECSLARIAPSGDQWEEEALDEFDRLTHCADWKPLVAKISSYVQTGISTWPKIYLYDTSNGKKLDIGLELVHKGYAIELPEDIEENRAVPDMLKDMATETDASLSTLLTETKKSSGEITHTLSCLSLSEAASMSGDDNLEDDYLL

T5: ALDOA 1-364 Glycolytic (domain begin residue: 1, domain end residue: 364), P04075
T5 chain: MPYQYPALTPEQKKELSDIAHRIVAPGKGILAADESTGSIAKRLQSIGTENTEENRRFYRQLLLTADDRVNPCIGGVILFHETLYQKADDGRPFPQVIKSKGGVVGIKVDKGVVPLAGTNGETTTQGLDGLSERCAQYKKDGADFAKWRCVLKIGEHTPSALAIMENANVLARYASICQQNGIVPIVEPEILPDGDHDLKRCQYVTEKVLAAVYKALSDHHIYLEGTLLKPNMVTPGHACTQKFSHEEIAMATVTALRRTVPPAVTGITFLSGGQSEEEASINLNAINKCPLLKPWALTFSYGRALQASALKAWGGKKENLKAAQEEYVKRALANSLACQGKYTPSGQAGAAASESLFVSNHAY

T6: CAPN2 513-700 EF-hand_8 (domain begin residue: 513, domain end residue: 700), P17655
T6 chain: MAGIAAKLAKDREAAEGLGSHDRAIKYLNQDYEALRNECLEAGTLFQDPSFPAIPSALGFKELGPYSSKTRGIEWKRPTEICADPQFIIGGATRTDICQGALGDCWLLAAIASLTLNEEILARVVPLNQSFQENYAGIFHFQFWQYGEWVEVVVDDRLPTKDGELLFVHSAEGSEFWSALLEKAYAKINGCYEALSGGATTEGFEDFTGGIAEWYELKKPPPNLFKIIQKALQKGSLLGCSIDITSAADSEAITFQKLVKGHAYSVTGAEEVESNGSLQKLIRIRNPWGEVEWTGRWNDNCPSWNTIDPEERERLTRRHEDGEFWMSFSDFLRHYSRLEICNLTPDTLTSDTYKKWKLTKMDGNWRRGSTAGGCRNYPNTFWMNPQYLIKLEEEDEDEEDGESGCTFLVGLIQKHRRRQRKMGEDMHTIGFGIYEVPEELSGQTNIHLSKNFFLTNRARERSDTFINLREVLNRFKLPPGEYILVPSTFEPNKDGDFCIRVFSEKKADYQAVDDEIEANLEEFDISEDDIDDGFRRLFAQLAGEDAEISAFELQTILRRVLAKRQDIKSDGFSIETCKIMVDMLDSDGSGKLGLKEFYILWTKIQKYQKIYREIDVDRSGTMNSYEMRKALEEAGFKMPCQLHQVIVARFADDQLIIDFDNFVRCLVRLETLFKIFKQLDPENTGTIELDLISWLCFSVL

T7: CAPNS1 1-268 EF-hand_8+EF-hand_5 (domain begin residue: 1, domain end residue: 268), P04632
T7 chain: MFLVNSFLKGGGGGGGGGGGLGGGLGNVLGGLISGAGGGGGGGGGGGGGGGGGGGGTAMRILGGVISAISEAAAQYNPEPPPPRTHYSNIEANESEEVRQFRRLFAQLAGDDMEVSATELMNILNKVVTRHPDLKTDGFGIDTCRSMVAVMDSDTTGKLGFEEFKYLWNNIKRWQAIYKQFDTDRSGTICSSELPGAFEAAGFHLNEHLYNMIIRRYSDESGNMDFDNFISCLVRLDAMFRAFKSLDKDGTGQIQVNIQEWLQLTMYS

B1: unnamed (peptide)
chain: DWWDMWAQGDILEIHS
B2: unnamed (peptide)
chain: GLDLDYWTMPGLETLL
B3: unnamed (peptide)
chain: WHPMDWMEHFQMMPDT
B4: unnamed (peptide)
chain: NWDMWMEEQYDPSVML
B5: unnamed (peptide)
chain: QQVVDMQQMWQQWIEI
B6: unnamed (peptide)
chain: STDIWDMWREWNEIDM
B7: unnamed (peptide)
chain: AWSYLHGEWEWVQPVM
B8: unnamed (peptide)
chain: GDWEWVERWLEMHLLE
B9: unnamed (peptide)
chain: LHSNLEEWLLEDLMMW

Biological target: T1, ARID4A 568-634 Tudor-knot (domain begin …
Assay: phage ELISA signal ratio (GST-PRM binding over GST background); higher = stronger binding of peptide-phage to the PRM
Description: (§1)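 Phage-displayed random hexadecapeptides (Cys-free, flanked by invariant Gly linkers, fused to the M13 P8 major coat protein) were selected over 5 rounds against GST-fused human PRM domains. Individual clones from rounds 4-5 were tested by phage ELISA, and positive clones binding the target but not GST were sequenced. Values are the ELISA signal ratio of target over background (GST); the background signal is given separately.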

**Q.** How did the “phage ELISA signal ratio” value turn out when B1 was run?
**A.** 11.5

**Q.** For B2, which “phage ELISA signal ratio” value is on record?
**A.** 8.9

**Q.** How did the “phage ELISA signal ratio” value turn out when B4 was run?
**A.** 9.12

**Q.** How did the “phage ELISA signal ratio” value turn out when B5 was run?
**A.** 4.93

**Q.** For B6, which “phage ELISA signal ratio” value is on record?
**A.** 9.5 ± 0.67

Biological target: T2, BTN1A1 285-479 SPRY (domain begin …
Assay: as above
Description: as §1

**Q.** For B3, which “phage ELISA signal ratio” value is on record?
**A.** 5.73

Biological target: KMT2C 1055-1137 PHD (domain begin residue: 1055, domain end residue: 1137)
Assay: as above
Description: as §1

**Q.** With B6 as the binder, how does the “phage ELISA signal ratio” value read?
**A.** 6.74

Biological target: KMT2C 995-1055 PHD (domain begin residue: 995, domain end residue: 1055)
Assay: as above
Description: as §1

**Q.** For B6, which “phage ELISA signal ratio” value is on record?
**A.** 5.38

Biological target: SETD1A 2-220 RRM_1 (domain begin residue: 2, domain end residue: 220), O15047
Sequence (O15047 whole entry): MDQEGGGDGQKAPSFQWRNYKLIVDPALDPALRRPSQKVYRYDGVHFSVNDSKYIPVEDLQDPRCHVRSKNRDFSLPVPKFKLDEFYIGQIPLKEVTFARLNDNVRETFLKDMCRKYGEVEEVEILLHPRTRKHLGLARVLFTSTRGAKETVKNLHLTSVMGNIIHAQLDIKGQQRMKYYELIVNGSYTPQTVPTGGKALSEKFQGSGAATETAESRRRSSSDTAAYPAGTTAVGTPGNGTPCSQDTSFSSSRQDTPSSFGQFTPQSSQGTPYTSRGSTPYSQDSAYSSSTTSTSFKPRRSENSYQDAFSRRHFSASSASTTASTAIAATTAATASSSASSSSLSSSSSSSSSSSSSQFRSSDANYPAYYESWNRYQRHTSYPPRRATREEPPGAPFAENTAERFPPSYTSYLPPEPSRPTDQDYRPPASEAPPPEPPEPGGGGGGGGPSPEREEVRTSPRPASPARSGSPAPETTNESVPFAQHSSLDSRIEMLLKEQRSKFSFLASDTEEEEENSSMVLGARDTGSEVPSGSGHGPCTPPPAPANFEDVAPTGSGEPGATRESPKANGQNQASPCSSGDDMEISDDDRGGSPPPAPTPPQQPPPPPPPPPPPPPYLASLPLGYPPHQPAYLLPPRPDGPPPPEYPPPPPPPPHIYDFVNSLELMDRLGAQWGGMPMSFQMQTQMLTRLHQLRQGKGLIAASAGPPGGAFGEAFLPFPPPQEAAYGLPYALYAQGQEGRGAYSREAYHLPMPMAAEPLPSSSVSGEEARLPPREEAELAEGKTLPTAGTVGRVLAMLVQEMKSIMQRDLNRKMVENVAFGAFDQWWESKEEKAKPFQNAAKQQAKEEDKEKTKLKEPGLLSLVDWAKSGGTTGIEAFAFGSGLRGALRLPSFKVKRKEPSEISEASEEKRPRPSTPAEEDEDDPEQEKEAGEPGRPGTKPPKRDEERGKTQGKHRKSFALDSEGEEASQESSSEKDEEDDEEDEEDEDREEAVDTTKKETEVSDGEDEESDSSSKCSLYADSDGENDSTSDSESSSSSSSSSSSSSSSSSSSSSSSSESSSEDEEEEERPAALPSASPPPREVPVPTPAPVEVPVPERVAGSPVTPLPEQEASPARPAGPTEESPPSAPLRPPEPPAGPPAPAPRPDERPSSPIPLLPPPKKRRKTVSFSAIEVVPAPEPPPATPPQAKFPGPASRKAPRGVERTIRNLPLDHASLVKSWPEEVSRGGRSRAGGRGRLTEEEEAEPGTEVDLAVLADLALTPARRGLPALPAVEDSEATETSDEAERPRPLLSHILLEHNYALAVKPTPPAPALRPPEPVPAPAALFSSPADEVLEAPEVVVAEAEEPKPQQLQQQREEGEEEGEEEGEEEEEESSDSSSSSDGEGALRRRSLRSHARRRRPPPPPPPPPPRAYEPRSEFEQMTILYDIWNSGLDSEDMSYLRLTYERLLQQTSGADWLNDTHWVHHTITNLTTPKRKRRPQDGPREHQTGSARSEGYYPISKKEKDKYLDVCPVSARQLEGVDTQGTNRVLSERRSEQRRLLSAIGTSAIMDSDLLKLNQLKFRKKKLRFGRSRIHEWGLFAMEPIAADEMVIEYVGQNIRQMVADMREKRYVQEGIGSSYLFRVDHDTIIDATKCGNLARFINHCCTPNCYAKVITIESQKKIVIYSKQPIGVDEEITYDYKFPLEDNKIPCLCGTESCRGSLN
Assay: as above
Description: as §1

**Q.** How did the “phage ELISA signal ratio” value turn out when B6 was run?
**A.** 12

Biological target: T3, TDRD1 261-449 TUDOR (domain begin …
Assay: as above
Description: as §1

**Q.** Which “phage ELISA signal ratio” value does the source give for B6 here?
**A.** 9.16

Biological target: T4, TDRKH 290-430 TUDOR+SNase (domain begin …
Assay: as above
Description: as §1

**Q.** For B6, which “phage ELISA signal ratio” value is on record?
**A.** 6.85

Biological target: T5, ALDOA 1-364 Glycolytic (domain begin …
Assay: as above
Description: as §1

**Q.** Which “phage ELISA signal ratio” value does the source give for B7 here?
**A.** 14.5

Biological target: T6, CAPN2 513-700 EF-hand_8 (domain begin …
Assay: as above
Description: as §1

**Q.** Which “phage ELISA signal ratio” value does the source give for B8 here?
**A.** 12.6

Biological target: T7, CAPNS1 1-268 EF-hand_8+EF-hand_5 …
Assay: as above
Description: as §1

**Q.** How did the “phage ELISA signal ratio” value turn out when B9 was run?
**A.** 18.9

Source: the supplement of paper PMC7724964
